Assay results: PubChem BioAssay AID1347077 (National Center for Advancing Translational Sciences (NCATS), 2019)
In all, about 44,000 compounds went through this assay and fewer than 10 were called active. Calls follow the shape of the dose curve; as a rule, active = well fitted activation curve with a large enough effect; inconclusive = small, poorly fitted or top-dose-only effect, or another doubt; inactive = no such curve, though single readings can be large or run the other way. Only a sample is shown.

The compounds below were run against Beta-2 adrenergic receptor (Homo sapiens) (UniProt P07550) (assay: qHTS assay of beta-arrestin-biased ligands of beta2-adrenergic receptor: NCGC Sytravon Library Screen). Conditions: HTLA Tango cells, beta-arrestin recruitment, luciferase luminescence, 18 h; series mostly up to 46.1 µM; activation: at the top concentration.
Sequence of Beta-2 adrenergic receptor (Homo sapiens) (P07550 whole entry, looked up): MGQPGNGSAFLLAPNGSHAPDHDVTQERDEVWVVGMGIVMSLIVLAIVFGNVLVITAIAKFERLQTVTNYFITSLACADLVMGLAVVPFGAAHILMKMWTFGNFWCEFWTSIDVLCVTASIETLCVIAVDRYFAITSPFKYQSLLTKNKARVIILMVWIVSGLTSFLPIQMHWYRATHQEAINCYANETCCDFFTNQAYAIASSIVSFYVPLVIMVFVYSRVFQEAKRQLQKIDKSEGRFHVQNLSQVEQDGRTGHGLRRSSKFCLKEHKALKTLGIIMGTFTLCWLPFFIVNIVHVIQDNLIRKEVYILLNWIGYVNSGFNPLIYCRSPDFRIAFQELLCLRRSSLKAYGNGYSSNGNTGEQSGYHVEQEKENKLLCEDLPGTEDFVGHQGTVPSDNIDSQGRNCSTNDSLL
Description: The concept of biased agonism is an emerging concept of molecular pharmacology which proposes that seven transmembrane receptors (7TMRs) or G protein-coupled receptors (GPCRs), exist in multiple signaling conformations and complexes and that ligands (either agonists or antagonists) can induce signaling biased responses for distinct signal transduction cascades. […] Furthermore, accumulating evidence over the last decade has drawn attention to a novel function of beta-arrestins as signal transducers that scaffold various signaling molecules upon activation of 7TMRs. […] This beta-arrestin-biased signaling presumably leads to distinct physiological outcomes from those by G protein activation. Additionally, the active receptor conformations which prefer on this beta-arrestin signaling are likely different from those activating G protein signaling. […] The goal of this screening project will be to discover and optimize novel beta-arrestin-biased ligands for beta2-AR signaling. A luminescent cell-based assay for beta2-AR-mediated agonism, known as the Tango assay, has been validated in which ligand binding of a recombinant beta2-AR and subsequent recruitment of a recombinant beta-arrestin lead to the release of the transcriptional activator tTA, which upregulates transcription of a tTA-responsive luciferase gene. […] Compounds from the NCGC Sytravon Library collection were screened as a concentration-titration series that ranged from 46 microM to 0.6 nM. NIH Molecular Libraries Probe Production Network [MLPCN] NIH Chemical Genomics Center [NCGC] MLPCN Grant: Fast-track/HHSN271700800025C PI: Bryan Roth and Bob Lefkowitz
Tango cells were dispensed into white, solid, tissue-culture-treated 1536-well plates at 1500 cells/well in DMEM, containing 1% fetal bovine serum (FBS). Then, 23 nL of compounds or DMSO were delivered to each well using a pin tool. Plates were incubated at 37 degrees C, 5% CO2 for 18 hr. Then 2.5 uL luminescent substrate mix (in-house prepared: 150 mM Tris-Cl, pH 7.6, 3 mM MgCl2, 1% Triton X-100, 5 mM DTT, 0.5 mM CoA, 0.15 mM ATP, 0.44 mM D-luciferin, final concentrations) was added to each well. Plates were then incubated for 15 minutes at room temperature, and subsequently measured on a ViewLux plate reader for luminescent signal using a clear filter with a 10 second exposure and 2x binning. The %Activity was determined from the corrected luminescence values. […] Concentration-response curves were fitted to the signals arising from the resulting luminescence. The concentration-effect curves were then classified based on curve quality (r2), response magnitude and degree of measured activity, and compounds were subsequently categorized based on their curve class.
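Also: 0% = DMSO and full agonism = EC100 isoproterenol or metaproterenol.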

activation, inactive:
OCc1cnc(SCc2ccc(F)cc2)n1Cc1ccc(F)cc1 -1.11%
CCOc1cc2[nH]c(=O)n(Cc3ccc(C(=O)NCCN(CC)CC)cc3)c(=O)c2cc1OCC -2.85%
COc1ccc(Nc2ncc3c(n2)CCN(C(=O)OC(C)(C)C)C3)cc1 -1.93%
CCOC(=O)CNC(=O)c1cc2c(=O)n3cccc(C)c3nc2s1 0.42%
COC(=O)c1ccc(NC(=O)CCc2c(C)nn(-c3ccc(N4CCCC4)nn3)c2C)cc1 0.407%
CC(=O)N1CCCc2cc(S(=O)(=O)N3CCC(C(=O)NCc4ccc(C)cc4)CC3)ccc21 -0.216%
O=C1CC(c2ccc(F)cc2F)c2cc3c(cc2N1)OCO3 (stereo not drawn) 0.79%
COc1cccc(NC(=O)CSc2cc(=O)n(C)c3ccc(Cl)cc23)c1 0.89%
CC(=O)c1cccc(NC(=O)c2nc(-c3ccccc3)n(-c3cccc(C)c3)n2)c1 -1.39%
O=C(Nc1ccc2nc(SCC(=O)N3CCCc4ccccc43)sc2c1)c1ccc(Cl)cc1 -4.59%
COc1ccc(NC(=O)c2cc3cc(C)ccc3n2C)cc1 -4.51%
CCc1ccc(NC(=O)CN2CCSc3ccc(S(=O)(=O)N4CCCC4)cc32)cc1 2.13%
O=c1cc2nc(-c3ccccc3)nc(SCCOc3ccc(Cl)cc3)n2[nH]1 -1.33%
CCc1ccc(Sc2cc(C(=O)NCCCOC(C)C)c3ccccc3n2)cc1 5.47%
Cn1c(=O)c2c(nc(NCCc3ccccc3)n2Cc2ccccc2Br)n(C)c1=O 0.853%
O=C(CSc1ncc(S(=O)(=O)c2ccc(Br)cc2)c(=O)[nH]1)Nc1ccc2c(c1)OCCO2 -1.59%
CCN1CCN(c2cc(C)c3cc(NC(=O)c4cc(Cl)ccc4OC)ccc3n2)CC1 -0.147%
Cc1cccc(-n2c(=O)c3c(c4cc(C)ccc4n3C)n(CC(=O)Nc3ccccc3Cl)c2=O)c1 0.368%
CCc1ccccc1NC(=O)CSc1nc(C)c(C(=O)Nc2ccccc2)c(-c2ccc(Cl)cc2)c1C#N -0.211%
O=C(NCc1ccccc1Cl)C1=Cc2cc(Br)ccc2OC1 -0.0504%
COC(=O)C1=C(c2ccccc2)c2ccccc2S(=O)(=O)N1CC(=O)Nc1ccccc1C(F)(F)F -2.12%
Cc1ccc2cccc(NC(=O)c3cccc4ccccc34)c2n1 0.459%
CC(C)OCCCn1c(SCC(=O)c2ccccc2)nc2c(sc3ccccc32)c1=O -3.59%
CCC(C)Nc1oc(-c2ccc(COc3ccc(Cl)cc3)o2)nc1C#N (stereo not drawn) -4.1%
Cc1ccc(NC(=O)c2nc(S(=O)(=O)Cc3cccc(C)c3)ncc2Cl)cc1 -1.39%
COc1ccc(C2C(=O)N(C3CCCCCC3)CC(=O)N2CCc2ccc(Cl)cc2)cc1OC (stereo not drawn) -0.695%
CCOC(=O)c1cnc2c(C)cc(Cl)cc2c1NCCc1ccc(OC)c(OC)c1 -2.28%
Cc1cccc(CC(=O)Nc2cccc(-c3cn4cccnc4n3)c2)c1 0.528%
Cc1cc(C)cc(NC(c2nnc(-c3cccc(F)c3)o2)c2ccc(F)cc2Cl)c1 (stereo not drawn) -2.14%
Cn1nnnc1SCCCNCc1cccc(OCc2ccc(Cl)cc2)c1 -4.7%
COCCn1c(CCC(=O)Nc2cc(C)ccc2C)nc2cccnc21 -2.56%
O=C(CSc1oc(-c2ccccc2)nc1S(=O)(=O)c1ccc(Br)cc1)NC1CCCCC1 0.602%
COc1ccccc1CNC(=O)CCCCn1c(=O)c2ccccc2n(CC(=O)Nc2cc(Cl)ccc2C)c1=O -1.9%
COc1cccc(CNC(=O)Cc2csc3nc(-c4ccccc4)cn23)c1 -0.157%
Cn1c(COc2ccccc2C(C)(C)C)nc2ccccc21 0.351%
Cc1ccc(CNC(=O)CSc2c(C)cnc3c2c(=O)n(C)c(=O)n3C)cc1 -3.91%
Cc1ccc(CN2CCC(CNC(=O)c3cnn(-c4ccc(C)cc4)c3C3CCN(C(=O)OC(C)(C)C)CC3)CC2)cc1 -0.676%
CSc1nc(=O)c2c(n1C)NC(=O)CC2c1ccccc1OC(C)C (stereo not drawn) -3.09%
COc1ccc(-c2c(C)c3ccc(O)c(CN4CCCC4)c3oc2=O)cc1OC 4.22%
COc1ccccc1NC(=O)c1oc2ccccc2c1NC(=O)COc1ccccc1OC 1.24%
CC(=O)N1CCc2cc(S(=O)(=O)NC(Cc3ccccc3)C(=O)NCc3ccc(C)cc3)ccc21 (stereo not drawn) 0.236%
O=C1Cc2cc(S(=O)(=O)Nc3ccc(OC(F)(F)F)cc3)cc3c2N1CCC3 -0.19%
CC1CCCN(c2nc3c(S(=O)(=O)c4ccc(C(C)C)cc4)nnn3c3ccsc23)C1 (stereo not drawn) 0.103%
Cc1ccc(CSc2nc3ccsc3c(=O)n2CCC(C)C)cc1 -2.67%
CCOc1ccccc1CNC(=O)C1CCCN(S(=O)(=O)c2ccc3c(ccn3C)c2)C1 (stereo not drawn) 1.37%
Cc1ccc2c(=O)cc(C(=O)Nc3sc4c(c3C(=O)NCc3cccnc3)CCCC4)oc2c1 -0.248%
COc1ccc(C(=O)Nc2ccc3nc(N4CCCCC4)cc(C)c3c2)cc1OC 0.327%
COC(=O)CC1Oc2ccccc2-n2cc(-c3ccccc3)nc21 (stereo not drawn) 0.516%
CCOC(=O)c1cc(-c2ccc(OC)c(S(=O)(=O)Nc3ccc(OC)cc3OC)c2)on1 1.94%
Cc1cccc(NC(=O)c2ccc3nc(C(C)C)oc3c2)c1C 0.235%
COc1ccc(Cl)cc1-n1c(CCC(=O)O)ccc1-c1ccc(C)cc1 0.64%
O=C(Nc1ccccc1F)C(c1ccccc1)N1Cc2ccccc2C1=O (stereo not drawn) -0.457%
Cc1ccc(-c2cc(N)n(Cc3cccc(Cl)c3)n2)cc1 0.672%
Cc1nc(SCC(=O)N2CCN(c3ccccc3)CC2)[nH]c(=O)c1C 0.294%
Cc1ccc(C)c(N2CCN(C(=O)C3CCC(CNS(=O)(=O)c4cccs4)CC3)CC2)c1 (stereo not drawn) -1.22%
CCOc1ccc(CNCCSc2nnnn2C)cc1 0.552%
NS(=O)(=O)c1ccc(NC(=O)C(=O)Nc2ccc3nc4n(c(=O)c3c2)CCCCC4)cc1 -2.66%
CCc1ccc(-n2nnc(-c3nc(-c4ccccc4)no3)c2C)cc1 -0.41%
COc1cccc(CNc2nccn(-c3ccc(OC)c(OC)c3)c2=O)c1 0.0673%
COc1ccc(NC(=O)CSc2nc3ccccc3[nH]2)cc1 -2.24%
CC(C)c1ccc(NC(=O)C2CCN(c3nc(-c4ccc(C(C)C)cc4)no3)CC2)cc1 -0.161%
CCOc1cccc2cc(-c3cn4c(n3)sc3cc(C)ccc34)c(=O)oc12 -2.89%
CCc1cc2c(cc3c(=O)n(CC(=O)NCc4cccc(Cl)c4)nc(CC)n32)s1 0.858%
